In the supplement of paper PMC6522484:
± gives the standard deviation of the averaged measurements.

How the values were obtained:
DLD1 [1] = assay: cell viability (CellTiter-Glo) relative to plate median (fraction of plate median); higher = more viable cells; conditions: 5 µM; treatment time 24 h; reporter: 7TFP
Summary of the method: (§1)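 Luminescence, normalised well by well to the plate median, is tabulated as a mean of independent replicates. There were two replicates, run on colorectal cancer lines stably transduced with lentiviral TCF/Wnt firefly luciferase reporters and dosed with library compounds at a final 5 µM for 24 h. Readouts were firefly luciferase or CellTiterGlo on parallel plates.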

HCT116 = assay: as above; conditions: 5 µM; treatment time 24 h; reporter: TCF4/Wnt
Summary of the method: as §1

SW480 [2] = assay: as above; conditions: 5 µM; treatment time 24 h; reporter: 7TFP
Summary of the method: as §1

DLD1 [3] = assay: TCF/Wnt firefly luciferase reporter signal relative to plate median (fraction of plate median); higher = higher Wnt reporter signal; conditions: 5 µM; treatment time 24 h; reporter: 7TFP
Summary of the method: as §1

SW480 [4] = assay: as above; conditions: 5 µM; treatment time 24 h; reporter: 7TFP
Summary of the method: as §1

Row | SMILES | cell viability (DLD1 [1]) | cell viability (HCT116) | cell viability (SW480 [2]) | TCF/Wnt firefly luciferase reporter signal (DLD1 [3]) | TCF/Wnt firefly luciferase reporter signal (SW480 [4])
1 | COc1c(O)cc2oc3cc(O)c(CC=C(C)C)c(O)c3c(=O)c2c1CC=C(C)C [alpha-MANGOSTIN] | 1.055 ± 0.0071 | 1.15 ± 0.021 | 1.01 ± 0.015 | 1.04 ± 0.24 | 0.941 ± 0.076
2 | CC1(C)S[C@@H]2[C@H](NC(=O)[C@H](NC(=O)N3CCNC3=O)c3ccccc3)C(=O)N2[C@H]1C(=O)O | 1.07 ± 0.014 | 0.988 ± 0.0042 | 0.956 ± 0.046 | 0.903 ± 0.0099 | 0.919 ± 0.053
3 | CN1CCN(CCCN2c3ccccc3Sc3ccc(C(F)(F)F)cc32)CC1 | 0.999 ± 0.0014 | 1.08 ± 0.13 | 1.09 ± 0.028 | 1.21 ± 0.17 | 1.05 ± 0.14
4 | CC(=O)OCC(=O)[C@@]1(O)CC[C@H]2[C@@H]3CCC4=CC(=O)CC[C@]4(C)[C@H]3C(=O)C[C@@]21C | 1.04 ± 0.021 | 1 ± 0.079 | 1.12 ± 0.12 | 1.05 ± 0.021 | 1.04 ± 0.13
5 | O=C(O[C@@H]1Cc2c(O)cc(O)cc2O[C@@H]1c1ccc(O)c(O)c1)c1cc(O)c(O)c(O)c1 | 0.946 ± 0.061 | 0.805 ± 0.24 | 1.04 ± 0.1 | 1.03 ± 0.11 | 1.08 ± 0.021
6 | COc1cc2c(cc1OC)-c1cc3ccc(OC)c(OC)c3c[n+]1CC2 | 0.983 ± 0.067 | 0.896 ± 0.16 | 0.949 ± 0.054 | 1.105 ± 0.0071 | 1.01 ± 0.073
7 | CC(C)NNC(=O)c1ccncc1 | 1.02 ± 0.029 | 0.992 ± 0.054 | 1 ± 0.083 | 1.07 ± 0.042 | 1.01 ± 0.021
8 | C[C@]12C=CC(=O)C=C1CC[C@@H]1[C@@H]2[C@@H](O)C[C@@]2(C)[C@H]1CC[C@]2(O)C(=O)COC(=O)CCC(=O)O | 1.02 ± 0.028 | 1.01 ± 0.092 | 1.03 ± 0.014 | 1.075 ± 0.0071 | 0.969 ± 0.072
9 | CN1[C@@H](CC(=O)c2ccccc2)CCC[C@H]1C[C@H](O)c1ccccc1 | 1.1 ± 0.13 | 0.987 ± 0.061 | 1.05 ± 0.021 | 0.998 ± 0.032 | 1.04 ± 0.098
10 | CC(=O)OC1CCC23CC1(C)CCC2C(C)(C)CC3OC(C)=O (stereo not given) | 0.999 ± 0.044 | 1.09 ± 0.021 | 1.02 ± 0.042 | 1.03 ± 0.014 | 0.93 ± 0.04
11 | CO[C@H]1C[C@H](O[C@H]2[C@H](C)[C@@H](O[C@@H]3O[C@H](C)C[C@H](N(C)C)[C@H]3O)[C@@H](C)C[C@@]3(CO3)C(=O)[C@H](C)[C@@H](O)[C@@H](C)[C@@H](C)OC(=O)[C@@H]2C)O[C@@H](C)[C@@H]1O | 0.97 ± 0.0028 | 0.91 ± 0.087 | 0.915 ± 0.05 | 0.869 ± 0.05 | 1.05 ± 0.1
12 | CC(C[N+](C)(C)C)OC(N)=O (stereo not given) | 1.14 ± 0.035 | 0.8 ± 0.48 | 1.1 ± 0.12 | 0.925 ± 0.037 | 1.05 ± 0.071
13 | CCOc1ccc2ccccc2c1C(=O)N[C@@H]1C(=O)N2[C@@H]1SC(C)(C)[C@@H]2C(=O)O | 0.991 ± 0.07 | 1.035 ± 0.0071 | 1.06 ± 0.071 | 1.1 ± 0.26 | 1.12 ± 0.057
14 | C/C=C/C=C/C1C=CC2CC(C)CCC2C1(C)/C(O)=C1/C(=O)NC(C(C)O)C1=O (stereo not given) [Altersetin] | 1 ± 0.023 | 0.974 ± 0.018 | 1 ± 0.011 | 1 ± 0.043 | 0.923 ± 0.052
15 | CN/C(=N\CCSCc1nc[nH]c1C)NC#N | 1.04 ± 0.021 | 1.12 ± 0.042 | 1.04 ± 0.021 | 1.12 ± 0.18 | 1.06 ± 0.042
